# Measurements published in PubChem BioAssay.
# Unmarked numbers belong to inactive results. For some assays here: Measured potencies and affinities stand elsewhere. The source made the active and inactive calls. Unless noted, how the calls were made is not given here.
# Experiments:
# [1] = antimalarial activity against Dd2 strain (AID 2302;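 active means growth inhibition above 50% at the single 2 µM test dose, taken to imply half-maximal potency below 2 µM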;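 further: 0% = DMSO untreated growth and 100% = chloroquine plus artemisinin killed control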); conditions: P. falciparum Dd2 in RBCs, LDH growth readout, 72 h; at 2 µM; active compounds read high
# [2] = human hepatoma cell viability loss – ATP luminescence, cytotoxicity control for P. falciparum antimalarial project, primary screen (AID 2303;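 active means inhibition above 50%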;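 further: 0% = DMSO wells and 100% = digitonin-killed cells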); conditions: HepG2 viability, 24-48 h, at 10 µM, active compounds read high
# [3] = target: L-lactate dehydrogenase (Plasmodium falciparum (isolate CDC / Honduras)) (UniProt Q27743); assay: PfLDH activity inhibition – cell lysate, 3D7 strain, counter-screen for P. falciparum growth inhibition project (AID 2304);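 further: 0% = vehicle and 100% = reference inhibitor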; conditions: P. falciparum 3D7 crude extract, LDH APAD/NBT absorbance; at 2 µM; active compounds read high
# Sequence of L-lactate dehydrogenase (Plasmodium falciparum (isolate CDC / Honduras)) (Q27743 whole entry, looked up): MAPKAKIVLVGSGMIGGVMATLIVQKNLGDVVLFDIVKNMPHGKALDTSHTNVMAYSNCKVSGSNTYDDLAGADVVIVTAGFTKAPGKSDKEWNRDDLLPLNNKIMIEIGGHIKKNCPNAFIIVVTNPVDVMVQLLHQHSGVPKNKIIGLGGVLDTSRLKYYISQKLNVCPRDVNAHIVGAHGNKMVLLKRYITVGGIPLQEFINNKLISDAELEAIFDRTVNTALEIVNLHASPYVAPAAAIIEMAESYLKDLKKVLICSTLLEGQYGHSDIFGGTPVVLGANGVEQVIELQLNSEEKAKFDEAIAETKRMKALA
# [4] = inhibition of 3D7 malaria parasite growth – strain 3D7 (AID 2306);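 further: 0% = DMSO wells and 100% = chloroquine plus artemisinin control wells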; conditions: P. falciparum 3D7 erythrocytic growth, LDH absorbance, 72 h; at 2 µM; active compounds read high
# [5] = target: Calcium-dependent protein kinase 1 (Plasmodium falciparum (isolate 3D7)) (UniProt P62344); assay: PfCDPK1 kinase inhibitors, biochemical, TCAMS library (AID 1159585; cut-off not given, nearly all actives have IC50 up to about 0.98 µM;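 further: inhibitors leave more ATP so luminescence rises with inhibition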); conditions: recombinant PfCDPK1, Kinase-Glo ATP depletion luminescence
# Sequence of Calcium-dependent protein kinase 1 (Plasmodium falciparum (isolate 3D7)) (P62344 whole entry, looked up): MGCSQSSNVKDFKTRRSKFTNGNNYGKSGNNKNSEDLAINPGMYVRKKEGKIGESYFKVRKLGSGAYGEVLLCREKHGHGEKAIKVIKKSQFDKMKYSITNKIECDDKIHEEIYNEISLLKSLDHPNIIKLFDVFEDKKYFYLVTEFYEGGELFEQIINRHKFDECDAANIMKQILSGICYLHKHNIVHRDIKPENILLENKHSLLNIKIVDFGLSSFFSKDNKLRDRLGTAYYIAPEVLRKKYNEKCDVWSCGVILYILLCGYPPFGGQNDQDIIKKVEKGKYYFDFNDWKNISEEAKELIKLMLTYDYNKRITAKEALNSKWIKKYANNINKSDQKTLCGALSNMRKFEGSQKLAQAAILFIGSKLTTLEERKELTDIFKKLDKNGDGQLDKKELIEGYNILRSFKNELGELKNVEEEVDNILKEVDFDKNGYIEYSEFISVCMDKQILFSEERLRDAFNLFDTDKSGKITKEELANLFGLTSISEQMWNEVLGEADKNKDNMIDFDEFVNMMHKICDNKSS
# [6] = target: Plasmodium falciparum protein kinase 6 (PK6, PF3D7_1337100) (UniProt Q8IDW1); assay: PfPK6 kinase inhibitors, biochemical, TCAMS library (AID 1159586); conditions: recombinant PfPK6, Kinase-Glo ATP depletion luminescence
# Sequence of Plasmodium falciparum protein kinase 6 (PK6, PF3D7_1337100) (Q8IDW1 1-305): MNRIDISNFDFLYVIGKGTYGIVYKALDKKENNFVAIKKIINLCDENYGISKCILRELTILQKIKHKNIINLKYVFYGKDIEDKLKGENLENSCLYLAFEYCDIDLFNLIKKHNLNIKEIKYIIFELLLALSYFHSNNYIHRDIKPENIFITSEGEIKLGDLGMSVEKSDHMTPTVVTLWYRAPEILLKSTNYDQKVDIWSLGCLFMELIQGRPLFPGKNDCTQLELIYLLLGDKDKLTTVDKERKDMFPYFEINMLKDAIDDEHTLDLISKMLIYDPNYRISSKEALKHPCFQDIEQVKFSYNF
# [7] = target: Protein kinase 7 (PK7), Plasmodium falciparum 3D7 (PF3D7_0213400) (UniProt Q7YTF7); assay: inhibition of Plasmodium PK7 catalytic activity – biochemical, TCAMS antimalarial set, Kinase-Glo luminescence (AID 1159587); conditions: recombinant PfPK7, Kinase-Glo ATP depletion luminescence
# Sequence of Protein kinase 7 (PK7), Plasmodium falciparum 3D7 (PF3D7_0213400) (Q7YTF7 1-343): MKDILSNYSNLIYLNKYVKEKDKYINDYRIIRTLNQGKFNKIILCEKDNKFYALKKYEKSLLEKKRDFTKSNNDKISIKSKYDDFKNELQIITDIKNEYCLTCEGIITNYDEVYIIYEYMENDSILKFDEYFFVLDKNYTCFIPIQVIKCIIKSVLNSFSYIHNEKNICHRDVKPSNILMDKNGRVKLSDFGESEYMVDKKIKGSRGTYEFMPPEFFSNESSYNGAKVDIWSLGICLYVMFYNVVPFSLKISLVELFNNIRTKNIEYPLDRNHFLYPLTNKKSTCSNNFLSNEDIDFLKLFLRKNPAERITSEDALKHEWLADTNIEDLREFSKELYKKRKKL
# [8] = target: Calcium-dependent protein kinase 4 (Plasmodium falciparum (isolate 3D7)) (UniProt Q8IBS5); assay: PfCDPK4 kinase inhibitors, biochemical, TCAMS library (AID 1159588; cut-off not given, nearly all actives have IC50 up to about 0.91 µM); conditions: recombinant PfCDPK4, Kinase-Glo ATP depletion luminescence
# Sequence of Calcium-dependent protein kinase 4 (Plasmodium falciparum (isolate 3D7)) (Q8IBS5 whole entry, looked up): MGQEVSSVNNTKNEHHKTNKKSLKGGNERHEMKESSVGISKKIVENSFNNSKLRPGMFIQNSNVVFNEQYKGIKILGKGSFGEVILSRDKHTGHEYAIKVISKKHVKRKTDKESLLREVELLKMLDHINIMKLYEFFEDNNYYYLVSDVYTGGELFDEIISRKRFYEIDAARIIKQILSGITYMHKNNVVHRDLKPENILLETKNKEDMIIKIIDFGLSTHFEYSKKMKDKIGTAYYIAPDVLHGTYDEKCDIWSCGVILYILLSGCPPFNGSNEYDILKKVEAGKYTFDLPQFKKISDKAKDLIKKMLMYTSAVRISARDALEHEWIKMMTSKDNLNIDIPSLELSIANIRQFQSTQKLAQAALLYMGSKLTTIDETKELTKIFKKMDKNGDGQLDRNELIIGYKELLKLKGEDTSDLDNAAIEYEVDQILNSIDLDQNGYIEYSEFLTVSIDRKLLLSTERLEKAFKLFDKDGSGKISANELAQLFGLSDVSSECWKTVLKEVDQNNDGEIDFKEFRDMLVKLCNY
SMILES,growth inhibition [1],inhibition [2],inhibition [3] [%],growth inhibition [4],outcome [5],outcome [6],outcome [7],outcome [8]
ON=C1c2cc(OCCN3CCCCC3)c(Cl)cc2-c2cc(Cl)c(OCCN3CCCCC3)cc21,98% (active),99% (active),5,97% (active),inactive,inactive,inactive,inactive
Cc1cccc2[nH]c(-c3ccc(-c4cccc(CN5CCN(c6ccncc6)CC5)c4)cc3)nc12,99% (active),50% (active),7,101% (active),inactive,inactive,inactive,inactive
COc1cc(/C=C/C(=O)NC2CCC(N3CCC(c4ccccc4C)CC3)CC2)cc(OC)c1 (stereo not given),11%,51% (active),-4,89% (active),inactive,inactive,inactive,inactive
O=C(Nc1cccc(CN2CCCN(CC3CC3)CC2)c1)c1ccc(-c2ccccc2)cc1,5%,15%,6,96% (active),inactive,inactive,inactive,inactive
Cc1noc(C)c1-c1cccc(CNCc2ccc(-c3ccc(-c4nc5ccc(F)cc5[nH]4)s3)cc2)c1,93% (active),45%,6,102% (active),inactive,inactive,inactive,inactive
CC(C)(C)c1ccc(NC(=O)c2ccc(CN3CCCN(Cc4ccc(F)cc4)CC3)cc2)cc1,7%,55% (active),-1,87% (active),inactive,inactive,inactive,inactive
CC1Cc2ccccc2N1S(=O)(=O)c1cc(OCC(F)(F)F)ccc1OCC(F)(F)F (stereo not given),95% (active),10%,0,96% (active),inactive,inactive,inactive,inactive
COc1ccc2nc3cc(Cl)ccc3c(NCCCCNc3c4ccc(Cl)cc4nc4ccc(OC)cc34)c2c1,99% (active),20%,6,99% (active),inactive,inactive,inactive,inactive
O=C(/C=C/c1ccc(Cl)c(Cl)c1)NCCCCCN1CCCN(C(=S)Nc2ccc(Cl)cc2)CC1,10%,7%,-3,86% (active),inactive,inactive,inactive,inactive
CCCNC(=O)CN1CN(c2ccccc2)C2(CCN(C(=O)c3ccc(C(C)(C)C)cc3)CC2)C1=O,98% (active),0%,0,99% (active),inactive,inactive,inactive,inactive
CO/C(=C\C=C\c1cc2cc(Cl)c(Cl)cc2[nH]1)C(=O)NCCCN1CCN(c2cccc(CCCO)c2)CC1,36%,66% (active),3,90% (active),inactive,inactive,inactive,inactive
COc1cc(F)c2ncc(Cl)c([C@@H](O)CN3CCC(NCc4ccc5c(n4)NC(=O)CO5)CC3)c2c1,100% (active),12%,1,101% (active),inactive,inactive,inactive,inactive
O=C(Nc1cccc(-c2ccc(-c3nc4ccc(F)cc4[nH]3)s2)c1)c1cccnc1,72% (active),46%,-5,100% (active),inactive,inactive,inactive,inactive
O=C(Nc1cc(Cl)cc(Cl)c1)Nc1ccccc1C(=O)NC1CCCCC1,100% (active),12%,4,101% (active),inactive,inactive,inactive,inactive
CC(C)Nc1cc(C(=O)N[C@@H](Cc2ccccc2)[C@H](O)CNCc2cccc(C(F)(F)F)c2)c(F)c(N2CCCCS2(=O)=O)c1,78% (active),-5%,-2,93% (active),inactive,inactive,inactive,inactive
COc1ccc(-n2cc(CNCCCn3ccnc3)c(-c3cccc(F)c3)n2)cc1,17%,21%,0,98% (active),inactive,inactive,inactive,inactive
Clc1cc(Cl)c2cc(CN[C@H]3CCC[C@@H]3CNc3nc4ccccc4[nH]3)[nH]c2c1,58% (active),85% (active),-1,99% (active),inactive,inactive,inactive,inactive
CO/C(=C\C=C\c1cc2cc(Cl)c(Cl)cc2[nH]1)C(=O)NCCCN1CCN(c2cccc(O)c2)CC1,100% (active),46%,-2,91% (active),inactive,inactive,inactive,inactive
Cc1cc(NC(=O)Nc2ccc3ccn(C)c3c2)c2ccccc2n1,69% (active),11%,-1,102% (active),inactive,inactive,inactive,inactive
COc1ccc(CNc2ncc(-c3ccsc3)c(-c3nccs3)n2)cc1OC,69% (active),10%,-1,86% (active),inactive,inactive,inactive,inactive

SMILES,growth inhibition [1],inhibition [2],inhibition [3] [%],growth inhibition [4],outcome [5],outcome [6],outcome [7],outcome [8]
CC(C)(C(=O)Nc1ccc(N2CCC3(CCCN(CC4CC4)C3)CC2)c(Cl)c1)c1cccc(C(F)(F)F)c1,0%,27%,4,92% (active),inactive,inactive,inactive,inactive
O=C(Nc1ccc(OC(F)(F)F)cc1)NC1CCN(c2ccnc3ccccc23)C1 (stereo not given),89% (active),25%,1,101% (active),inactive,inactive,inactive,inactive
CSc1ccc(NC(=O)Nc2cc(C)nc3ccccc23)cc1,23%,7%,1,100% (active),inactive,inactive,inactive,inactive
CCc1cc2c(=O)c(-c3nc(C)cs3)c([C@H](N)Cc3ccc(O)cc3)oc2cc1O,19%,11%,1,101% (active),inactive,inactive,inactive,inactive
CC(C)N(CCOc1ccc2c(c1)N(C(=O)Nc1ccc(Cl)c(Cl)c1)CC2)C(C)C,39%,15%,3,101% (active),inactive,inactive,inactive,inactive
COc1ccc2nccc(N3C[C@H]4C[C@@H]3CN4CCNCc3ccc4c(n3)NC(=O)CS4)c2n1,0%,21%,1,99% (active),inactive,inactive,inactive,inactive
COc1cc2cc(C(=O)Nc3ccccc3)c(N)nc2cc1OC,-2%,0%,-1,90% (active),inactive,inactive,inactive,inactive
CCCCCOc1ccc(C(O)C(CCC(CN2CCCCCC2)C(O)c2ccc(OCCCCC)cc2)CN2CCCCCC2)cc1 (stereo not given),93% (active),99% (active),0,99% (active),inactive,inactive,inactive,inactive
Oc1ccc2ncnc(Nc3ccc(OCc4cccc(F)c4)c(Cl)c3)c2c1,30%,24%,2,100% (active),inactive,inactive,inactive,inactive
O=S(=O)(NCCN1CCCC1)c1cccc(-c2cccc(CNCc3ccc(F)cc3)c2)c1,73% (active),41%,4,99% (active),inactive,inactive,inactive,inactive
NC(N)=Nc1ccc(OCCCCCOc2ccc(N=C(N)N)cc2Br)c(Br)c1,95% (active),27%,0,92% (active),inactive,inactive,inactive,inactive
Cc1ccc(NC(=O)C2CCC2)cc1-c1ccc(C(=O)NCC2CC2)cc1,3%,13%,3,98% (active),inactive,inactive,inactive,inactive
CO/C(=C\C=C\c1cc2cc(Cl)c(Cl)cc2[nH]1)C(=O)NCCCN1CCN(c2ccncc2)CC1,96% (active),12%,4,98% (active),inactive,inactive,inactive,inactive
Nc1nc(N)c2c(n1)CCC(c1ccccc1)C2 (stereo not given),-1%,55% (active),1,93% (active),inactive,inactive,inactive,inactive
COc1ccccc1CCNc1nc(C)cc(NCCC(=O)NCCOc2ccccc2)n1,14%,11%,-3,85% (active),inactive,inactive,inactive,inactive
CC(=O)Nc1ccc(-c2nc3ccc(-c4nc5ccc(NC(C)=O)cc5[nH]4)cc3[nH]2)cc1,99% (active),-13%,-2,99% (active),inactive,inactive,inactive,inactive
O=C(/C=C/c1ccc(Cl)c(Cl)c1)NCCCCCN1CCC(C(=O)Nc2ccc3c(c2)OCO3)CC1,-3%,18%,4,92% (active),inactive,inactive,inactive,inactive
O=C(Nc1ccc(Cl)c(Cl)c1)N1CCc2ccc(OCCCN3CCCCC3)cc2CC1,-2%,27%,-2,92% (active),inactive,inactive,inactive,inactive
CCCCOc1c(CCNCCCCNCCc2cc(F)c3ccccc3c2OCCCC)cc(F)c2ccccc12,78% (active),97% (active),-3,96% (active),inactive,inactive,inactive,inactive
O=S(=O)(c1ccc(OCc2ccc(Cl)cc2)cc1)c1cc2c(cc1OCc1ccccc1)CCN(C1CCC1)CC2,13%,17%,6,89% (active),inactive,inactive,inactive,inactive
